Shn3 inh set2: reduction of Shn3 3'UTR firefly luciferase signal, primary screen, Schnurri-3 inhibitor project, cell-based, Clone20 osteoblasts, set 2 | actives 0.52% (n = 360,000) | Clone20 osteoblast Shn3 3'UTR firefly luciferase, 24 h | inhibition, % at 12.5 µM;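 active = mean inhibition of at least 75% with every replicate also reaching 75%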;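 note: 0% = median of neutral control wells and 100% = pilot-screen positive control compound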
Beta cell apopt: inhibitors of cytokine-induced beta cell apoptosis, primary screen, luminescence; INS-1E cytokine-induced death, ATP luminescence, 48 h; percent of positive-control rescue, neutral wells zero; protection from apoptosis, % (test concentration not listed); actives 0.8% (n = 300,000); AID 435005, 2010;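 active = Every replicate reaches about 75%, or at least half do and their mean reaches it too, limit read from the data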;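 note: 0% = cytokine-treated negative control wells and 100% = positive control rescue; higher means more ATP so stronger rescue from cytokine killing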
CSC inhib: cancer stem cell viability inhibitors, primary screen, luminescence | actives 1.1% (n = 300,000) | AID 2717, 2010 | inhibition, % at 7.5 µM | cancer stem cell-like cells viability; in the data active = inhibition above about 75%; tested in HMLE shEcad cells
Gli-Sufu antag: Gli-Sufu pathway antagonists, primary screen, luciferase luminescence, Sufu-KO-LIGHT cells, uHTS; Sufu-KO-LIGHT fibroblasts, Gli luciferase reporter luminescence; inhibition, % at 5 µM; actives 0.74% (n = 340,000);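 active = inhibition above about 55%, limit read from the data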;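 note: 0% = DMSO-treated cells and 100% = wells with medium but no cells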
PAX8 inh HTS: inhibitors of PAX8-driven TPO luciferase reporter, primary screen, RMG-I cells, single concentration. SteadyGlo, 24 h. actives 1.2% (n = 360,000). inhibition, % at 12.6 µM. AID 652154, 2013;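 active = mean replicate inhibition at least 60% with every replicate also reaching 60%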;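 note: luciferase light reporting Pax8 driven TPO promoter activity; plate controls were median of neutral control wells for no effect and mitoxantrone controls for full effect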
Mdm2 MdmX PPI: inhibitors of human Mdm2-MdmX association, primary screen, cell-based, luminescence, split luciferase, SaOS-2, uHTS | Protein Mdm4 (Homo sapiens) + E3 ubiquitin-protein ligase Mdm2 (Homo sapiens), … | SaOS-2 split-luciferase Mdm2/MdmX complementation | inhibition, % at 8 µM | actives 3% (n = 330,000);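 active = inhibition of at least 50% at 8 µM in the primary screen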
Numbers without * were called inactive. Most compounds without a hit are left out; they make up all but 4% or so of the library.

What do the screens show for `c1ccc2c(CN3CCCCCCC3)c[nH]c2c1`?
Shn3 inh set2: 0.2; Beta cell apopt: 103.9*; CSC inhib: 6.7; Gli-Sufu antag: 11.0; Mdm2 MdmX PPI: -2.6

What do the screens show for `O=[N+]([O-])c1ccc(N2CCNCC2)cc1NCc1ccco1`?
Shn3 inh set2: -3.3; Beta cell apopt: -3.2; CSC inhib: 8.8; Gli-Sufu antag: 10.0; PAX8 inh HTS: -24.4; Mdm2 MdmX PPI: 10.5

Results for CC1=CC2OC3CC4OC(=O)C=CC=CC(C(C)O)OCC(O)C(C)CC(=O)OCC2(CC1O)C4(C)C31CO1 (stereo unspecified) ?
Shn3 inh set2: 93.5*; Gli-Sufu antag: 89.6*

Results for CCN(CC)S(=O)(=O)c1ccc(NN=C(C#N)C#N)cc1 ?
Shn3 inh set2: -3.1; Beta cell apopt: 3.8; CSC inhib: 12.2; Gli-Sufu antag: 2.5; PAX8 inh HTS: 3.3; Mdm2 MdmX PPI: -2.2

Results for O=C(O)[C@H]1[C@H](CO)[C@H]2Cn3c(ccc(-c4cncnc4)c3=O)[C@@H]1N2C(=O)NC1CCCC1 ?
PAX8 inh HTS: -9.3

Results for c1ccc2c(CNC3CCCCC3)c[nH]c2c1 ?
Beta cell apopt: 115.1*; CSC inhib: 1.8; Gli-Sufu antag: 6.9; Mdm2 MdmX PPI: -7.1

What do the screens show for `Nc1ccc(N2CCN(Cc3ccccc3Cl)CC2)c(Cl)c1`?
Shn3 inh set2: 10.9; Beta cell apopt: 0.6; CSC inhib: 79.5*; Gli-Sufu antag: -1.5; Mdm2 MdmX PPI: -24.5

How did COc1ccc(-c2ccc([C@H]3[C@@H](CO)N4CCCCN(C(=O)Cc5ccncc5)C[C@H]34)cc2)cc1 do in these assays?
PAX8 inh HTS: 8.3

What do the screens show for `COc1ccc(-c2ccc([C@@H]3[C@@H](CO)N4CCCCN(C(=O)Cc5ccccc5)C[C@H]34)cc2)cc1`?
PAX8 inh HTS: 119.3*

What do the screens show for `Cc1nn(Cc2ccccc2Cl)c(Cl)c1C(=O)O`?
Shn3 inh set2: -8.0; Beta cell apopt: -2.6; CSC inhib: -0.1; Gli-Sufu antag: 8.3; PAX8 inh HTS: -8.6; Mdm2 MdmX PPI: -23.2

How did Cc1ccc(N/N=C/c2c(O)n(-c3ccccc3)c(=O)[nH]c2=O)cc1 do in these assays?
Shn3 inh set2: -4.2; Beta cell apopt: -13.9; CSC inhib: 96.4*; PAX8 inh HTS: 25.4; Mdm2 MdmX PPI: -22.9

What do the screens show for `CN(Cc1c[nH]c2ccccc12)C1CCCCC1`?
Shn3 inh set2: 15.5; Beta cell apopt: 102.4*; CSC inhib: -14.1; Gli-Sufu antag: 8.2; PAX8 inh HTS: 23.8; Mdm2 MdmX PPI: 5.3

Results for COC(=O)C[C@@H]1CC[C@H]2NC[C@H](O)COC[C@@H]2O1 ?
PAX8 inh HTS: -8.5

Results for CCC(C)C1NC(=O)C(NC(=O)C(CC(C)C)N(C)C(=O)C2CCCN2C(=O)C(C)O)C(C)OC(=O)C(Cc2ccc(OC)cc2)N(C)C(=O)C2CCCN2C(=O)C(CC(C)C)NC(=O)[C@H](C)C(=O)[C@H](C(C)C)OC(=O)CC1O (stereo partly specified) ?
Shn3 inh set2: 99.2*; Gli-Sufu antag: 89.9*; PAX8 inh HTS: 94.9*

How did Oc1ccccc1/C=N/NP(=S)(c1ccccc1)c1ccccc1 do in these assays?
Shn3 inh set2: -23.6; Beta cell apopt: 6.3; CSC inhib: 96.5*; Gli-Sufu antag: 10.1; PAX8 inh HTS: -66.8; Mdm2 MdmX PPI: -31.6

What do the screens show for `CC=Cc1ccc2n(c1=O)C[C@@H]1[C@@H](CO)[C@H](C(=O)N(C)C)N[C@H]21` (mixture of isomers)?
PAX8 inh HTS: -0.4

How did CC(O)C1C=CC=CC(=O)OC2CC3OC4C5OC5(C)CCC4(COC(=O)C4OC4(C)C(O)CO1)C2(C)C31CO1 (stereo unspecified) do in these assays?
Shn3 inh set2: 92.5*; Gli-Sufu antag: 86.3*; PAX8 inh HTS: 103.2*

What do the screens show for `Cc1cc(C)c2c(ccc3cccc[n+]32)c1`?
Shn3 inh set2: 75.2; Beta cell apopt: 82.1*; CSC inhib: -10.8; Gli-Sufu antag: 51.4; PAX8 inh HTS: 6.5; Mdm2 MdmX PPI: 29.3

What do the screens show for `O=C(CN1CCOCC1)c1cccc2ccccc12`?
Shn3 inh set2: -7.9; Beta cell apopt: -0.7; CSC inhib: -3.5; Gli-Sufu antag: 2.1; PAX8 inh HTS: 6.3; Mdm2 MdmX PPI: 17.6

Results for CC(=O)OC1C(=O)OCC23CCC4(C)OC4C2OC2CC(OC(=O)C=CC=CC(=O)OCCC1C)C3(C)C21CO1 (stereo unspecified) ?
Shn3 inh set2: 93.7*; Gli-Sufu antag: 88.7*; PAX8 inh HTS: 103.2*

What do the screens show for `CC[n+]1c(-c2ccccc2)c2cc(N)ccc2c2ccc(N)cc21`?
Shn3 inh set2: 39.7; Gli-Sufu antag: -8.9; PAX8 inh HTS: 110.5*

What do the screens show for `COC(=O)[C@@H]1[C@@H](CO)[C@@H]2Cn3c(ccc(/C=C/c4ccccc4)c3=O)[C@H]1N2CC1CCCC1`?
PAX8 inh HTS: 29.3

Results for Cc1ccc2nc(-c3ccc(CN4CCC(n5c(=O)[nH]c6ccccc65)CC4)cc3)c(-c3ccccc3)nc2c1 ?
PAX8 inh HTS: 64.9*

Results for COC(=O)[C@@H]1[C@@H](CO)[C@@H]2Cn3c(ccc(-c4ccncc4)c3=O)[C@H]1N2S(=O)(=O)c1ccccc1C ?
PAX8 inh HTS: 1.7

What do the screens show for `COc1ccc(C#Cc2ccc([C@@H]3[C@H]4CN(C(=O)Cc5cccnc5)CCCCN4[C@H]3CO)cc2)cc1`?
PAX8 inh HTS: 29.3

What do the screens show for `CN1CCN(c2ccc([N+](=O)[O-])c(NCc3ccco3)c2)CC1`?
Shn3 inh set2: 3.8; Beta cell apopt: 3.0; CSC inhib: 93.0*; Gli-Sufu antag: 17.1; PAX8 inh HTS: 12.9; Mdm2 MdmX PPI: 6.3

Results for CCCCCCC(=O)N/N=C/c1c(O)n(C2CC2)c(=S)[nH]c1=O ?
Shn3 inh set2: -9.7; Beta cell apopt: -8.4; CSC inhib: 1.3; Gli-Sufu antag: -0.1; PAX8 inh HTS: 7.7; Mdm2 MdmX PPI: 4.8

What do the screens show for `CCn1nc(-c2cccs2)nc2c(=O)n(C)c(=O)nc1-2`?
Shn3 inh set2: 97.1*

What do the screens show for `COc1ccc(-c2ccc([C@@H]3[C@@H](CO)N4CCCCN(C(=O)Cc5ccccc5)C[C@@H]34)cc2)cc1`?
PAX8 inh HTS: -23.7

How did COC(=O)[C@@H]1[C@@H](CO)[C@@H]2Cn3c(ccc(-c4ccccc4)c3=O)[C@H]1N2CC1CCCCC1 do in these assays?
PAX8 inh HTS: 21.6

Results for c1ccc2c(c1)[IH]c1ccccc1-2 ?
Shn3 inh set2: 91.4*; Gli-Sufu antag: 85.9*; PAX8 inh HTS: 64.4*

Results for CCOc1ccc(-n2c(-c3cccs3)nc3ccccc3c2=O)cc1 ?
Shn3 inh set2: 20.9; Beta cell apopt: 4.8; Gli-Sufu antag: -2.6; PAX8 inh HTS: 4.8; Mdm2 MdmX PPI: 20.2

High-throughput results (PubChem)
